Hit rate of the full screen: of about 5,500 compounds, about 2,000 (36%) were called active. Roughly 18% stayed inconclusive and do not appear here. The list shows a part of the results. Values without a mark were called inactive. No stated cut-off is given here; in the data, active means normalized growth mostly below about 0.91 (no sharp cut-off); inconclusive means no clear call, values can overlap the other calls; inactive means mostly above about 0.92.
Experiment: chemical genetic growth profiling, strain panel (AID 1159580);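 further: tested at 20 µM; growth read once vehicle control cultures reached saturation at 30 °C; 1 = growth at the plate median or of vehicle wells; lower values mean less growth of the strain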
Conditions: S. cerevisiae deletion strains, growth OD
[1] = locus YAR019C, strain CDC15, hits give low values
[2] = locus YBL105C, strain PKC1, hits give low values
[3] = locus YBR135W, strain CKS1, hits give low values
[4] = locus YBR136W, strain MEC1, hits give low values
[5] = locus YBR160W, strain CDC28, hits give low values
[6] = locus YDL017W, strain CDC7, hits give low values
[7] = locus YDL028C, strain MPS1, hits give low values
[8] = locus YDL101C, strain DUN1, hits give low values
[9] = locus YDL108W, strain KIN28, hits give low values
[10] = locus YDL132W, strain cdc53, hits give low values
[11] = locus YDL214C, strain PRR2, hits give low values
[12] = locus YDR052C, strain DBF4, hits give low values
[13] = locus YDR054C, strain cdc34, hits give low values
[14] = locus YDR226W, strain ADK1, hits give low values
[15] = locus YDR477W, strain SNF1, hits give low values
[16] = locus YER123W, strain YCK3, hits give low values
[17] = locus YER133W, strain GLC7, hits give low values
[18] = locus YFL009W, strain cdc4, hits give low values
[19] = locus YFL029C, strain CAK1, hits give low values
[20] = locus YFR003C, strain YPI1, hits give low values
[21] = locus YFR019W, strain FAB1, hits give low values
[22] = locus YFR028C, strain CDC14, hits give low values
[23] = locus YGR040W, strain KSS1, hits give low values
[24] = locus YGR052W, strain FMP48, hits give low values
[25] = locus YGR092W, strain DBF2, hits give low values
[26] = locus YHR030C, strain SLT2, hits give low values
[27] = locus YHR079C, strain IRE1, hits give low values
[28] = locus YHR082C, strain KSP1, hits give low values
[29] = locus YHR205W, strain SCH9, hits give low values
[30] = locus YIL147C, strain SLN1, hits give low values
[31] = locus YJL095W, strain BCK1, hits give low values
[32] = locus YJL128C, strain PBS2, hits give low values
[33] = locus YJL157C, strain FAR1, hits give low values
[34] = locus YJR016C, strain ILV3, hits give low values
[35] = locus YJR066W, strain TOR1 (second series), hits give low values
[36] = locus YJR066W, strain TOR1, hits give low values
[37] = locus YKL048C, strain ELM1, hits give low values
[38] = locus YKL067W, strain YNK1, hits give low values
[39] = locus YKL101W, strain HSL1, hits give low values
[40] = locus YKL193C, strain SDS22, hits give low values
[41] = locus YKL203C, strain TOR2, hits give low values
[42] = locus YLR113W, strain HOG1, hits give low values
[43] = locus YLR133W, strain CKI1, hits give low values
[44] = locus YLR403W, strain SFP1, hits give low values
[45] = locus YML070W, strain DAK1, hits give low values
[46] = locus YMR001C, strain CDC5, hits give low values
[47] = locus YMR205C, strain PFK2 (second series), hits give low values
[48] = locus YMR277W, strain FCP1, hits give low values
[49] = locus YNL006W, strain LST8, hits give low values
[50] = locus YNL020C, strain ARK1, hits give low values
[51] = locus YNL161W, strain CBK1, hits give low values
[52] = locus YNL183C, strain NPR1, hits give low values
[53] = locus YNL207W, strain RIO2, hits give low values
[54] = locus YNL222W, strain SSU72, hits give low values
[55] = locus YNL307C, strain MCK1 (second series), hits give low values
[56] = locus YOL078W, strain AVO1, hits give low values
[57] = locus YOL136C, strain PFK27, hits give low values
[58] = locus YOR061W, strain CKA2, hits give low values
[59] = locus YOR119C, strain RIO1, hits give low values
[60] = locus YOR231W, strain MKK1, hits give low values
[61] = locus YOR329C, strain SCD5, hits give low values
[62] = locus YPL031C, strain PHO85, hits give low values
[63] = locus YPL153C, strain RAD53, hits give low values
[64] = locus YPL204W, strain HRR25, hits give low values
[65] = locus YPL209C, strain IPL1, hits give low values
[66] = locus YPL256C, strain CLN2, hits give low values
[67] = locus YPR025C, strain CCL1, hits give low values
[68] = locus YPR106W, strain ISR1, hits give low values
[69] = locus YPR111W, strain DBF20, hits give low values
[70] = strain NNK1, hits give low values
[71] = strain TSCII, hits give low values

Question: What does the source list for `CS/C(Nc1cccc(C(F)(F)F)c1)=C(/C#N)S(=O)(=O)c1ccc(Cl)cc1`?
Answer: normalized growth [1]: 0.951; normalized growth [2]: 0.945; normalized growth [3]: 0.953; normalized growth [4]: 0.941; normalized growth [5]: 0.948; normalized growth [6]: 0.948; normalized growth [7]: 0.957; normalized growth [8]: 0.953; normalized growth [9]: 0.949; normalized growth [10]: 0.953; normalized growth [11]: 0.96; normalized growth [12]: 0.932; normalized growth [13]: 0.946; normalized growth [14]: 0.931; normalized growth [15]: 0.963; normalized growth [16]: 0.941; normalized growth [17]: 0.971; normalized growth [18]: 0.942; normalized growth [19]: 0.934; normalized growth [20]: 0.944; normalized growth [21]: 0.957; normalized growth [22]: 0.948; normalized growth [23]: 0.947; normalized growth [24]: 0.943; normalized growth [25]: 0.937; normalized growth [26]: 0.996; normalized growth [27]: 0.987; normalized growth [28]: 1.01; normalized growth [29]: 0.914; normalized growth [30]: 0.953; normalized growth [31]: 0.916; normalized growth [32]: 0.935; normalized growth [33]: 0.954; normalized growth [34]: 0.944; normalized growth [35]: 0.95; normalized growth [36]: 0.988; normalized growth [37]: 0.946; normalized growth [38]: 0.972; normalized growth [39]: 0.954; normalized growth [40]: 0.951; normalized growth [41]: 1; normalized growth [42]: 0.882; normalized growth [43]: 0.945; normalized growth [44]: 0.925; normalized growth [45]: 0.962; normalized growth [46]: 0.948; normalized growth [47]: 0.978; normalized growth [48]: 0.956; normalized growth [49]: 0.958; normalized growth [50]: 0.943; normalized growth [51]: 0.94; normalized growth [52]: 0.992; normalized growth [53]: 0.936; normalized growth [54]: 0.957; normalized growth [55]: 0.926; normalized growth [56]: 0.951; normalized growth [57]: 0.915; normalized growth [58]: 0.985; normalized growth [59]: 1.01; normalized growth [60]: 0.94; normalized growth [61]: 0.951; normalized growth [62]: 0.956; normalized growth [63]: 0.973; normalized growth [64]: 0.911; normalized growth [65]: 0.943; normalized growth [66]: 0.981; normalized growth [67]: 0.946; normalized growth [68]: 0.954; normalized growth [69]: 0.949; normalized growth [70]: 0.947; normalized growth [71]: 0.942

Question: With `N#C/C(=N/Nc1cccc(C(F)(F)F)c1)C(=O)c1csc(-c2cccnc2)n1` as the compound, how does the normalized growth [1] read?
Answer: 0.96

Question: What about the normalized growth [2] of the same compound?
Answer: 0.958

Question: What about the normalized growth [3] of the same compound?
Answer: 0.955

Question: What about the normalized growth [4] of the same compound?
Answer: 0.962

Question: What about the normalized growth [5] of the same compound?
Answer: 0.961

Question: What about the normalized growth [6] of the same compound?
Answer: 0.96

Question: And the normalized growth [7]?
Answer: 0.962

Question: What about the normalized growth [8] of the same compound?
Answer: 0.964

Question: What about the normalized growth [9] of the same compound?
Answer: 0.963

Question: What about the normalized growth [10] of the same compound?
Answer: 0.964

Question: What about the normalized growth [11] of the same compound?
Answer: 0.83

Question: What about the normalized growth [12] of the same compound?
Answer: 0.945

Question: What about the normalized growth [13] of the same compound?
Answer: 0.939

Question: What about the normalized growth [14] of the same compound?
Answer: 0.963

Question: And the normalized growth [15]?
Answer: 0.762

Question: And the normalized growth [16]?
Answer: 0.56 (active)

Question: What about the normalized growth [17] of the same compound?
Answer: 0.883

Question: And the normalized growth [18]?
Answer: 0.96

Question: What about the normalized growth [19] of the same compound?
Answer: 0.955

Question: What about the normalized growth [20] of the same compound?
Answer: 0.961

Question: What about the normalized growth [21] of the same compound?
Answer: 0.364 (active)

Question: And the normalized growth [22]?
Answer: 0.967

Question: What about the normalized growth [23] of the same compound?
Answer: 0.832

Question: And the normalized growth [24]?
Answer: 0.566 (active)

Question: What about the normalized growth [25] of the same compound?
Answer: 0.297 (active)

Question: What about the normalized growth [26] of the same compound?
Answer: 0.115 (active)

Question: What about the normalized growth [27] of the same compound?
Answer: 0.139 (active)

Question: And the normalized growth [28]?
Answer: 0.292 (active)

Question: What about the normalized growth [29] of the same compound?
Answer: 0.75

Question: And the normalized growth [30]?
Answer: 0.96

Question: What about the normalized growth [31] of the same compound?
Answer: 0.232 (active)

Question: And the normalized growth [32]?
Answer: 0.923

Question: What about the normalized growth [33] of the same compound?
Answer: 0.802

Question: What about the normalized growth [34] of the same compound?
Answer: 0.954

Question: And the normalized growth [35]?
Answer: 0.578 (active)

Question: And the normalized growth [36]?
Answer: 0.343 (active)

Question: What about the normalized growth [37] of the same compound?
Answer: 0.632 (active)

Question: What about the normalized growth [38] of the same compound?
Answer: 0.854

Question: And the normalized growth [39]?
Answer: 0.534 (active)

Question: And the normalized growth [40]?
Answer: 0.959

Question: What about the normalized growth [41] of the same compound?
Answer: 0.763

Question: And the normalized growth [42]?
Answer: 0.34 (active)

Question: What about the normalized growth [43] of the same compound?
Answer: 0.711 (active)

Question: And the normalized growth [44]?
Answer: 0.776

Question: What about the normalized growth [45] of the same compound?
Answer: 0.578 (active)

Question: And the normalized growth [46]?
Answer: 0.964

Question: And the normalized growth [47]?
Answer: 0.807

Question: And the normalized growth [48]?
Answer: 0.955

Question: What about the normalized growth [49] of the same compound?
Answer: 0.961

Question: What about the normalized growth [50] of the same compound?
Answer: 0.626 (active)

Question: And the normalized growth [51]?
Answer: 0.956

Question: What about the normalized growth [52] of the same compound?
Answer: 0.46 (active)

Question: What about the normalized growth [53] of the same compound?
Answer: 0.941

Question: What about the normalized growth [54] of the same compound?
Answer: 0.96

Question: And the normalized growth [55]?
Answer: 0.461 (active)

Question: And the normalized growth [56]?
Answer: 0.955

Question: And the normalized growth [57]?
Answer: 0.529 (active)

Question: What about the normalized growth [58] of the same compound?
Answer: 0.85

Question: What about the normalized growth [59] of the same compound?
Answer: 0.838

Question: What about the normalized growth [60] of the same compound?
Answer: 0.198 (active)

Question: And the normalized growth [61]?
Answer: 0.966

Question: What about the normalized growth [62] of the same compound?
Answer: 0.484 (active)

Question: What about the normalized growth [63] of the same compound?
Answer: 0.317 (active)

Question: And the normalized growth [64]?
Answer: 0.464 (active)

Question: And the normalized growth [65]?
Answer: 0.957

Question: What about the normalized growth [66] of the same compound?
Answer: 0.236 (active)

Question: And the normalized growth [67]?
Answer: 0.956

Question: And the normalized growth [68]?
Answer: 0.971

Question: What about the normalized growth [69] of the same compound?
Answer: 0.958

Question: What about the normalized growth [70] of the same compound?
Answer: 0.95

Question: What about the normalized growth [71] of the same compound?
Answer: 0.954
